The values that follow come from PubChem BioAssay (NCI).

Assay in all cases: NCI-60 one-dose screen, 48 h (100 = growth as untreated, 0 = no growth, -100 = all killed)
Holding throughout (details): 10 µM unless noted

In experiment [1] the test system is HCT-15 colon.
For experiment [2], the system named is HT29 colon.
Experiment [3] has as its system SNB-75 CNS.
In experiment [4] the test system is SNB-19 CNS.
Experiment [5] concerns U251 CNS.
Experiment [6] deals with PC-3 prostate.
In experiment [7] the test system is SK-MEL-5 melanoma.
The subject of experiment [8] is UACC-62 melanoma.
Experiment [9] deals with LOX IMVI melanoma.
For experiment [10], the system named is SK-MEL-28 melanoma.
The test system of experiment [11] is SK-MEL-2 melanoma.
Experiment [12] has as its system EKVX NSCLC.
The subject of experiment [13] is SN12C renal.
Experiment [14] relates to UO-31 renal.
Experiment [15] concerns TK-10 renal.
The subject of experiment [16] is ACHN renal.
Experiment [17] relates to CAKI-1 renal.
The subject of experiment [18] is A498 renal.
Experiment [19] has as its system MOLT-4 leukemia.
The test system of experiment [20] is CCRF-CEM leukemia.

SMILES strings stand for the structures. This is part of a sample that, as a whole, favours compounds with a hit. Of some 83,000 tested, about 20% had one in any assay.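 Note: values are percent growth. 100 is the growth of untreated cells, values between 100 and 0 indicate rising inhibition; between -100 and 0 indicates cell death.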 A number with no mark means an inactive call. The source made the active and inactive calls. Rule for the calls: active = growth percent below 10; inactive = the rest.

Regarding `CCN(Cc1ccc(CN(CC)C(=O)C(Cl)(Cl)Cl)cc1)C(=O)C(Cl)(Cl)Cl`, the growth is 94.2% in experiment [1]; 77.5% in [2]; 87.7% in experiment [3]; 106% in [4]; 91.6% in [5]; 64.9% in [6]. Further, the growth in experiment [7] was 71.2%; in experiment [8], 82.7%; in experiment [9], 78.3%; in experiment [10] it was 96.2%; in [11], 89%; in experiment [12], 68.3%. Besides, the growth in experiment [13] is 97.8%; in [14], 78.7%; in experiment [15], 96.1%; in [16] it was 91.1%; in [17], 72%; in experiment [18], 82.6%. Further, the growth in [19] was 29.9%.

On to `O=C(Nc1ccc(F)c(Cl)c1)c1n[nH]c(=O)c2ccccc12`, for which the growth in experiment [1] is 89.6%; in experiment [2], 112%; in experiment [3], 94.2%; in experiment [4] it was 104%; in experiment [5], 90.3%; in experiment [6], 112%. In addition, the growth in experiment [7] was 90.9%; in experiment [8] it was 81.4%; in experiment [9] it was 87.4%; in experiment [10], 115%; in experiment [11], 74.8%; in [12] it was 123%. The growth in experiment [13] is 98.1%; in experiment [14], 106%; in experiment [15], 157%; in experiment [16], 89.1%; in [17], 89.5%; in experiment [18], 103%. For the same compound, the growth in experiment [19] is 97.2%.

Take `C=CCOc1ccc(/C(O)=C2\C(=O)C(=O)N(c3nccs3)C2c2ccccc2F)cc1` (stereo unspecified): the growth in experiment [1] was 82.1%; in experiment [2] it was 108%; in experiment [3] it was 89.8%; in [4], 102%; in [5], 93%; in experiment [6], 114%. Besides, the growth was 94.7% in experiment [7]; 76.6% in [8]; 90.3% in experiment [9]; 107% in experiment [10]; 54% in experiment [11]; 133% in [12]. In addition, the growth is 103% in experiment [13]; 110% in experiment [14]; 89.1% in [15]; 79.4% in experiment [16]; 98.7% in experiment [17]; 73.8% in experiment [18]. In addition, the results for the growth in experiment [20] and in experiment [19] were 131% and 98.3%, respectively.

In the case of `O=S=Nc1ccc([N+](=O)[O-])cc1`, the growth is 85.2% in experiment [1]; 94.1% in experiment [2]; 88.7% in [3]; 103% in experiment [4]; 91.6% in [5]; 96.8% in experiment [6]. Further, the growth in experiment [7] was 101%; in experiment [8], 73%; in [9], 71.2%; in [10], 107%; in experiment [11], 98.4%; in experiment [12], 96.9%. Besides, the growth is 98.7% in [13]; 78.3% in experiment [14]; 84.9% in experiment [15]; 80.8% in experiment [16]; 78.9% in experiment [17]; 79.2% in experiment [18]. Also, the growth in [20] is 101%; in experiment [19] it was 91.2%.

For the compound `NC(=O)c1cccc(N2Cc3ccccc3OC3=C2C(=O)c2c(O)ccc(O)c2C3=O)c1`, the growth in experiment [1] was -49.7% (active); in experiment [2], -55.8% (active); in experiment [3] it was 6.48% (active); in experiment [4], 1% (active); in experiment [5] it was -7.38% (active); in experiment [6], -44.5% (active). Also, the growth in experiment [7] was -7.12% (active); in experiment [8], -86.1% (active); in experiment [9], -63.5% (active); in experiment [10], -85.6% (active); in experiment [11] it was -38.7% (active); in experiment [12], -0.27% (active). Besides, the growth was -53.5% (active) in experiment [13]; -86.7% (active) in [14]; -99.7% (active) in experiment [15]; -93.7% (active) in [16]; -99.4% (active) in experiment [17]; 62.1% in [18]. Further, the growth in [19] is -36.2% (active).

Regarding `CC/C=C\C[C@H]1C/C=C2/C(=O)C(Cl)=C[C@@H]2C/C=C\CCCC(=O)O1`, the growth is -90.8% (active) in experiment [1]; -55.6% (active) in [2]; -19.9% (active) in [3]; -40.2% (active) in [4]; -79.2% (active) in [5]; -69.9% (active) in [6]. The growth in experiment [7] was -62.6% (active); in experiment [8], -53.1% (active); in experiment [9], -91.4% (active); in [10], -43% (active); in [11] it was -44.1% (active); in [12], -82% (active). Moreover, the growth in experiment [13] was -1.11% (active); in [14] it was -93.8% (active); in experiment [15], -55.3% (active); in [16], -64.6% (active); in experiment [17], 2.64% (active); in experiment [18], -68.3% (active). Moreover, the values for the growth in experiment [20] and in experiment [19] were -19.1% (active) and -9.42% (active), respectively.

Turning to `COc1ccc(NC(=S)/N=c2\oc3c(OC)cccc3cc2-c2cc3ccccc3[nH]2)cc1`, the growth in experiment [1] is 84.1%; in experiment [2], 82.8%; in experiment [3], -12.2% (active); in [4] it was 57.8%; in experiment [5] it was 75.7%; in experiment [6], 58.4%. In addition, the growth was 72.1% in experiment [7]; 76.4% in [8]; 76.8% in [9]; 69.9% in experiment [10]; 90.2% in [11]; 79.6% in experiment [12]. Further, the growth in experiment [13] was 84.7%; in [14], 95.2%; in experiment [15] it was 96%; in experiment [16], 44.8%; in [17] it was 28.3%; in experiment [18] it was 87.9%. Further, the growth in experiment [19] is 99.1%.

For `CC1Cc2c(N(C)C)ncnc2N(C)c2ccc(O)cc21` (stereo unspecified), the growth was 50.5% in [1]; 97.8% in [2]; 72.9% in experiment [3]; 83.1% in [4]; 78.9% in experiment [5]; 72.9% in experiment [6]. Moreover, the growth in experiment [7] was 82.9%; in [8], 81.2%; in experiment [9] it was 86.2%; in [10], 98.6%; in experiment [11], 89.6%; in [12] it was 71.3%. Besides, the growth was 99% in experiment [13]; 80.2% in experiment [14]; 95.9% in experiment [15]; 101% in experiment [16]; 70.7% in experiment [17]; 76.7% in experiment [18]. Also, the growth in experiment [20] was 85.3%; in [19] it was 75.6%.
